The target in experiment [1] is Ribosomal protein S6 kinase alpha-6 (Homo sapiens) (UniProt Q9UK32). As to conditions: at 1 µM.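 Further: each value is a mean inhibition of RSK4 from a GSK PKIS panel screen.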
Experiment [2] addresses T1, Serine/threonine-protein kinase Sgk1 (Homo sapiens) (UniProt O00141).
T1 sequence (whole entry): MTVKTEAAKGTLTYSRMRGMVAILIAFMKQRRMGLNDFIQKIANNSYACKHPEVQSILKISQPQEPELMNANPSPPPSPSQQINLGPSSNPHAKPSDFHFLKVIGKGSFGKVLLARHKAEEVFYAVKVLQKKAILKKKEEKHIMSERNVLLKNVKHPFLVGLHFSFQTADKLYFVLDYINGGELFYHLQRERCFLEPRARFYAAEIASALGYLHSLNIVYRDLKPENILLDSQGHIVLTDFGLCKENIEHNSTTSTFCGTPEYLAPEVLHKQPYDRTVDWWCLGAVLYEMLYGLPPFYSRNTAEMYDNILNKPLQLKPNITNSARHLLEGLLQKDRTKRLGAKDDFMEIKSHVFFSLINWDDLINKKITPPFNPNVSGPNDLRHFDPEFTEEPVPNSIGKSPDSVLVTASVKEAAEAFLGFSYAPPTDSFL
As to conditions: at 0.1 µM.

Experiment [3] has as its target T1, Serine/threonine-protein kinase Sgk1 (Homo sapiens). As to conditions: at 1 µM.
Experiment [4] addresses T2, Serine/threonine-protein kinase Sgk2 (Homo sapiens) (UniProt Q9HBY8).
T2 sequence (whole entry): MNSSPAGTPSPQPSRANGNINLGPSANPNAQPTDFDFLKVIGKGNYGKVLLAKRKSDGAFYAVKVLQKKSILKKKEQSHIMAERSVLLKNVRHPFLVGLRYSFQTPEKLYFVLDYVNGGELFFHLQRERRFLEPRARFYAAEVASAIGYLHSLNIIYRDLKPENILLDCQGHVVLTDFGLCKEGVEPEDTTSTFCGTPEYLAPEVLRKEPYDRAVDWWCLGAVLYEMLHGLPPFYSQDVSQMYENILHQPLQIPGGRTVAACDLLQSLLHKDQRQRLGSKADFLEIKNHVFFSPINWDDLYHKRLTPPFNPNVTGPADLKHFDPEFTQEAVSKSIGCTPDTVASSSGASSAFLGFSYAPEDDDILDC
As to conditions: at 0.1 µM.

Experiment [5] has as its target T2, Serine/threonine-protein kinase Sgk2 (Homo sapiens). As to conditions: at 1 µM.
Experiment [6] addresses T3, Serine/threonine-protein kinase Sgk3 (Homo sapiens) (UniProt Q96BR1).
T3 sequence (whole entry): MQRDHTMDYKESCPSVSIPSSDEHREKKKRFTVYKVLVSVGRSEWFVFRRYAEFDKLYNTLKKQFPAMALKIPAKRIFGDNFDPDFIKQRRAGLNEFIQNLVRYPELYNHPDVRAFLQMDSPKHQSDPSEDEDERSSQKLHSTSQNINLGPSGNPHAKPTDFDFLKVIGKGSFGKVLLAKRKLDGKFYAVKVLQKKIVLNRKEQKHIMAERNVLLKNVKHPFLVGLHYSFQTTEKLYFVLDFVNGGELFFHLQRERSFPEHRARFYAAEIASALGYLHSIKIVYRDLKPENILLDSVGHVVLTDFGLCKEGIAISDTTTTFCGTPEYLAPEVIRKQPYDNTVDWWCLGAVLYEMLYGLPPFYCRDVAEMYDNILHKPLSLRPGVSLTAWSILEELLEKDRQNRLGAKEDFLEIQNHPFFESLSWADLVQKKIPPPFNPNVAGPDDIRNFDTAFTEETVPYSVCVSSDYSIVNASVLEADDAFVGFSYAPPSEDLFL
As to conditions: at 0.1 µM.

The target of experiment [7] is T3, Serine/threonine-protein kinase Sgk3 (Homo sapiens). As to conditions: at 1 µM.
Experiment [8] concerns the target 5'-AMP-activated protein kinase catalytic subunit alpha-1 (Homo sapiens) (UniProt Q13131). As to conditions: at 0.1 µM.
Experiment [9] has the same target. As to conditions: at 1 µM.
Experiment [10] deals with 5'-AMP-activated protein kinase catalytic subunit alpha-2 (Homo sapiens) (UniProt P54646). As to conditions: at 1 µM.
The target of experiment [11] is T4, NUAK family SNF1-like kinase 1 (Homo sapiens) (UniProt O60285).
T4 sequence (whole entry): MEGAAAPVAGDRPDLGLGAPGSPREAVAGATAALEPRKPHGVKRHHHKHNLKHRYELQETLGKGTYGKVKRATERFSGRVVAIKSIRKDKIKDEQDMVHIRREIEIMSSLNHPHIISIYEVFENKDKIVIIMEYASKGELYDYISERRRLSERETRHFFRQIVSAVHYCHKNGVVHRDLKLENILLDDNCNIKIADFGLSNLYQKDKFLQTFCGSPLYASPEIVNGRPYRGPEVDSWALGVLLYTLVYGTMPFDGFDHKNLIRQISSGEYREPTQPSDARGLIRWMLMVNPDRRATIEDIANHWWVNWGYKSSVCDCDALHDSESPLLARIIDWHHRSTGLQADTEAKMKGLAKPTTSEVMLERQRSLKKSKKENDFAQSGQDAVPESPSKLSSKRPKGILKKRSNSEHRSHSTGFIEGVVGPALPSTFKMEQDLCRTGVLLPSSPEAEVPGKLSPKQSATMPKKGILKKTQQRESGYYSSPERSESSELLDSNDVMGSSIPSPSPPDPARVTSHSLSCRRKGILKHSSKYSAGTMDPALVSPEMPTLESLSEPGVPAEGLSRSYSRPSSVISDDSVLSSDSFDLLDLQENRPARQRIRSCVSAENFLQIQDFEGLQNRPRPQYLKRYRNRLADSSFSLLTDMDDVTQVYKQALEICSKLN
As to conditions: at 0.1 µM.

Experiment [12] has as its target T4, NUAK family SNF1-like kinase 1 (Homo sapiens). As to conditions: at 1 µM.
Experiment [13] concerns the target T5, Serine/threonine-protein kinase BRSK1 (Homo sapiens) (UniProt Q8TDC3).
T5 sequence (whole entry): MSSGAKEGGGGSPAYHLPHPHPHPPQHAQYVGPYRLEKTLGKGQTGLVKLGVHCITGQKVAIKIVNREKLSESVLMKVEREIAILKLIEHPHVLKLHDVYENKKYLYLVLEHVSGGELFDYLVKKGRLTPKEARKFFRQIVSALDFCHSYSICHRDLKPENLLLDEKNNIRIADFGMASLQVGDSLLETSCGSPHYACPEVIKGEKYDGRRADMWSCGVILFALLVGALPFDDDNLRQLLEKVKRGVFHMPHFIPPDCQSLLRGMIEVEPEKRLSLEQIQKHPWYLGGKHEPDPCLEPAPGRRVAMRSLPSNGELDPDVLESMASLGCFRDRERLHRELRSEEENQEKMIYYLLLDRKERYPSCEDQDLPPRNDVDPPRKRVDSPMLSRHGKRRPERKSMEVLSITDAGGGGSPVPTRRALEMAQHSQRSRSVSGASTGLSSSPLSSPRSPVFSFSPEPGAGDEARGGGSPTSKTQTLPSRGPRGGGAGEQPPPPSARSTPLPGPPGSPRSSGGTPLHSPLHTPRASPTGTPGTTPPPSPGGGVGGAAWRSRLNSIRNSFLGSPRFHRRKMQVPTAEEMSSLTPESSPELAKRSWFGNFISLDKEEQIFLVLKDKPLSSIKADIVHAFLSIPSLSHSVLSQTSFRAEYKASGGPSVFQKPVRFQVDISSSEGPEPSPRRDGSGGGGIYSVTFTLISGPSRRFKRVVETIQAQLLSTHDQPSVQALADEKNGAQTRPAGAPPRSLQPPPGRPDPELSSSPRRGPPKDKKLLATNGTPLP
As to conditions: at 0.1 µM.

Experiment [14] addresses T5, Serine/threonine-protein kinase BRSK1 (Homo sapiens). As to conditions: at 1 µM.
Experiment [15] has as its target T6, Serine/threonine-protein kinase BRSK2 (Homo sapiens) (UniProt Q8IWQ3).
T6 sequence (whole entry): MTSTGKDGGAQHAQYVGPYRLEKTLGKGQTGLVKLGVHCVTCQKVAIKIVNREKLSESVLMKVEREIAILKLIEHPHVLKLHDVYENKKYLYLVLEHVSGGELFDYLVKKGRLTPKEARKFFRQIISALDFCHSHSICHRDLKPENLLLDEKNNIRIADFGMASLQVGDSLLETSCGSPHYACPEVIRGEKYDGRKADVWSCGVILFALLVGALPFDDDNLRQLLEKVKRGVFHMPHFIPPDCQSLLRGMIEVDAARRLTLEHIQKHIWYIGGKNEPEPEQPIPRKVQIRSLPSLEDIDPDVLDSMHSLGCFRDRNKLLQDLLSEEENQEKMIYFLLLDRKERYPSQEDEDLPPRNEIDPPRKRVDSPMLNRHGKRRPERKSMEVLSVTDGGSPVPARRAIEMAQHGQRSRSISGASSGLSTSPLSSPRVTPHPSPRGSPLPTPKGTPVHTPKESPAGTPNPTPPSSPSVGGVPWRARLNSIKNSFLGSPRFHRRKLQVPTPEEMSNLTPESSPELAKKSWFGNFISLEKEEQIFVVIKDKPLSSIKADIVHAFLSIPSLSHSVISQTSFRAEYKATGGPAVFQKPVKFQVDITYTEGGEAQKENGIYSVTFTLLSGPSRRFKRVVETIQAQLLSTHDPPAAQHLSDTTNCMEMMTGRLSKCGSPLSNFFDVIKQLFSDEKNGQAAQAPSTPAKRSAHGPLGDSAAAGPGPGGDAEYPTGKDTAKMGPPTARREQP
As to conditions: at 0.1 µM.

Experiment [16] has as its target T6, Serine/threonine-protein kinase BRSK2 (Homo sapiens). As to conditions: at 1 µM.
The target in experiment [17] is Calcium/calmodulin-dependent protein kinase type 1D (Homo sapiens) (UniProt Q8IU85). As to conditions: at 0.1 µM.
The target is the same in experiment [18]. As to conditions: at 1 µM.
For experiment [19], the target named is Calcium/calmodulin-dependent protein kinase type II subunit alpha (Homo sapiens) (UniProt Q9UQM7). As to conditions: at 0.1 µM.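 Further: reported values are averages (mean inhibition of CAMK2A).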
Experiment [20] has as its target 5'-AMP-activated protein kinase catalytic subunit alpha-2 (Homo sapiens) (UniProt P54646). As to conditions: at 0.1 µM.

Four compounds from ChEMBL document CHEMBL1961873, “Compounds: GSK PKIS; Assays: Nanosyn kinase panel” (2012) can be followed below.

5'-AMP-activated protein kinase catalytic subunit alpha-1 (Homo sapiens), sequence (Q13131 whole entry, looked up): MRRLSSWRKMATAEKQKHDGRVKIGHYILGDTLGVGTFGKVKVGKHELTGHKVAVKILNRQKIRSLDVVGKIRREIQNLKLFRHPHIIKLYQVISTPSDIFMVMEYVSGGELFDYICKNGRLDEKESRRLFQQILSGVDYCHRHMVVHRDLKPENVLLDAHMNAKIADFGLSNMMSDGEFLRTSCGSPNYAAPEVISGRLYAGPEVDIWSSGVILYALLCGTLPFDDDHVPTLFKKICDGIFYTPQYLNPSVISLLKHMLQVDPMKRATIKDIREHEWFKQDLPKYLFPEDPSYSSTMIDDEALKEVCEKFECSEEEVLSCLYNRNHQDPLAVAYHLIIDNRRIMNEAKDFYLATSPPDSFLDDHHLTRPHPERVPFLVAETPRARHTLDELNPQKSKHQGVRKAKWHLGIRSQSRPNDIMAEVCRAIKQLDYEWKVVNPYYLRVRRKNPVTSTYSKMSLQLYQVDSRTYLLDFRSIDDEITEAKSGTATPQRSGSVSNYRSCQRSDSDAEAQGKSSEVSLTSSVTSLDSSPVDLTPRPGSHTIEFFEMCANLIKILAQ
Calcium/calmodulin-dependent protein kinase type II subunit alpha (Homo sapiens), sequence (Q9UQM7 whole entry): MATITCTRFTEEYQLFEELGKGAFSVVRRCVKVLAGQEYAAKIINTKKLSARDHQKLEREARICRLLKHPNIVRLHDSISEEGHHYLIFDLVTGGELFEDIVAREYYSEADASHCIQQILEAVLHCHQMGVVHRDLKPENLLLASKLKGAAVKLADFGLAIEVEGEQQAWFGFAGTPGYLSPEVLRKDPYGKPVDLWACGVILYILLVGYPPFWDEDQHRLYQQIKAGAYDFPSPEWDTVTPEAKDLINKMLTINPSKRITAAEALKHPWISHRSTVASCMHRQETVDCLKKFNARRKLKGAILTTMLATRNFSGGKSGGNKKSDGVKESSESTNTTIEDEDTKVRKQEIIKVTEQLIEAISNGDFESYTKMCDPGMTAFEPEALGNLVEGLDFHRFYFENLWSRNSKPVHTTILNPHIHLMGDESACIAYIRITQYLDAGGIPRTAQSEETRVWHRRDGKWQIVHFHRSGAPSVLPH
5'-AMP-activated protein kinase catalytic subunit alpha-2 (Homo sapiens), sequence (P54646 whole entry, looked up): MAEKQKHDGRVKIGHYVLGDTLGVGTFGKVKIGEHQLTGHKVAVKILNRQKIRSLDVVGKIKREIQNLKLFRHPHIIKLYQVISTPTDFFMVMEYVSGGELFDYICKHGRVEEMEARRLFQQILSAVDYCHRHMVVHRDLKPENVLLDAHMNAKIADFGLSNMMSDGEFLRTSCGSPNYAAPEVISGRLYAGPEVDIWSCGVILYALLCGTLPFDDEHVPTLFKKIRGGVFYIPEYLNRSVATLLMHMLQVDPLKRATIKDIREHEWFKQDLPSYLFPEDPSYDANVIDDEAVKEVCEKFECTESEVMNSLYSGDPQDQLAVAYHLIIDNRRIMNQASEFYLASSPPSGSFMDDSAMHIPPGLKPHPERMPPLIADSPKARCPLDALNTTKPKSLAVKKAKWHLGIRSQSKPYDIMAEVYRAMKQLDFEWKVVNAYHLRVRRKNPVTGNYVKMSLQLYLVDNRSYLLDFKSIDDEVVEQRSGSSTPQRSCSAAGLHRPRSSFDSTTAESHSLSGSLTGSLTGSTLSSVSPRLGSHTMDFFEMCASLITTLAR
Calcium/calmodulin-dependent protein kinase type 1D (Homo sapiens), sequence (Q8IU85 whole entry, looked up): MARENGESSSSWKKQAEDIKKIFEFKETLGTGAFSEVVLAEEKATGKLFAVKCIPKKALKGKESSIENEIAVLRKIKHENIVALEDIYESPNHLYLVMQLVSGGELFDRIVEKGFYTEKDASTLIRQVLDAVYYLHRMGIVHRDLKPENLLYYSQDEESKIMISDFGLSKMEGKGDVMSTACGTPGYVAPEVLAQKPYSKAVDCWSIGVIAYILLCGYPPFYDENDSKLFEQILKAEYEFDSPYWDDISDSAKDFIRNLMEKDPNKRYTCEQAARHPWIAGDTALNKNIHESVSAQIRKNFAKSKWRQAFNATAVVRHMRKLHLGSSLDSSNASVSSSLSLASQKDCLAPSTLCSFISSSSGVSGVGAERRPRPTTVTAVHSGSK
Ribosomal protein S6 kinase alpha-6 (Homo sapiens), sequence (Q9UK32 whole entry): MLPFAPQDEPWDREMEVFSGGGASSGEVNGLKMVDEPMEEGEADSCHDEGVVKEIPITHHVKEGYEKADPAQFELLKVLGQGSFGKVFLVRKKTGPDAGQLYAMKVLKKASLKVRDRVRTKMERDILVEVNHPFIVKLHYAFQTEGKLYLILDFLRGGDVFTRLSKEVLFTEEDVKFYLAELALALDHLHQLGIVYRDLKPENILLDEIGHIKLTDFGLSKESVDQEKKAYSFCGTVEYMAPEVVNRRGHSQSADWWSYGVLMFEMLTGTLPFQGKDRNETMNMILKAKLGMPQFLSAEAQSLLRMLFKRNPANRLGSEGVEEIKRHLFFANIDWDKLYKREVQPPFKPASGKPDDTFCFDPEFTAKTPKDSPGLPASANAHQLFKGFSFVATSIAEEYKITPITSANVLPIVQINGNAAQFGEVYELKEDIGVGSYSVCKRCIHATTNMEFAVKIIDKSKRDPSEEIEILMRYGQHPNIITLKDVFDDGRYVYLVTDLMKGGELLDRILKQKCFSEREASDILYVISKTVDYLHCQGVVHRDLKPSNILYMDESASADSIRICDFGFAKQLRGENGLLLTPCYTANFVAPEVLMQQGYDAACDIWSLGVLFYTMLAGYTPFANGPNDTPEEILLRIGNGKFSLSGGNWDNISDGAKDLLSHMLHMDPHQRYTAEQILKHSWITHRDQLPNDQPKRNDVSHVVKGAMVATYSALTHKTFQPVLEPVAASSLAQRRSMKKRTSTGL

As to `Nc1nc(-c2ccccn2)c(-c2ccc3ncccc3n2)s1`, the inhibition in experiment [1] was found to be 0.55%; in experiment [2], 4.14%; in [3] it was 2.85%; in experiment [4], 0.04%; in experiment [5], 1.55%; in experiment [6], 2.89%. In addition, the inhibition stood at 1.48% in experiment [7]; 0.55% in [8]; 2.96% in [9]; 3.76% in experiment [10]; 4.24% in experiment [11]; 5.19% in experiment [12]. The inhibition in [13] is -0.41%; in experiment [14], 2.4%; in [15], 0.9%; in experiment [16] it was 3.83%; in experiment [17], -0.97%; in experiment [18], 0.3%. For the same compound, in experiment [19], the inhibition is 1.9%.
As to `COc1ccccc1Nc1ncc(-c2ccccc2)o1`, the inhibition in experiment [1] came to 0.95%; in [2] it was 2.95%; in [3], 4.31%; in [4], 5.64%; in [5] it was 0.66%; in experiment [6], 4.99%. Moreover, the inhibition in experiment [7] is 3.37%; in [8], 1.74%; in [9] it was 3.31%; in experiment [20] it was 3.16%; in experiment [10] it was 4.09%; in experiment [11], -0.18%. Further, the inhibition in experiment [12] was -4.21%; in experiment [13], -0.58%; in experiment [14], 3.87%; in experiment [15] it was 2.96%; in [16], 4.49%; in [17], -0.11%. Further, the inhibition in experiment [18] was -0.14%; in experiment [19], 3.16%.
Regarding `CCn1c(-c2nonc2N)nc2c(C#CC(C)(C)O)nc(CN3CCCC3)cc21`, the inhibition in experiment [1] was 0.64%; in experiment [2] it was -0.45%; in [3], 0.58%; in experiment [4], 0.87%; in experiment [5] it was -0.61%; in [6], 0.78%. Further, the inhibition in experiment [7] is 0.63%; in experiment [8], 2.98%; in experiment [9], 3.34%; in experiment [20] it was 2.04%; in experiment [10] it was 6.62%; in experiment [11] it was -8.68%. Further, the inhibition was 2.69% in [12]; 0.47% in experiment [13]; 2.17% in experiment [14]; 1.38% in experiment [15]; 3.23% in [16]; 1.23% in experiment [17]. For the same compound, the values for the inhibition in experiment [18] and in [19] were 2.08% and -0.97%, respectively.
As for `CS(=O)(=O)Nc1ccc(N/C=C2\C(=O)Nc3ccccc32)cc1`, the inhibition in [1] was 11%; in experiment [2], 0.01%; in [3], 12.3%; in [4], -2.1%; in experiment [5], 1.93%; in [6], -3.12%. The inhibition in experiment [7] is -0.79%; in experiment [8], 0.57%; in experiment [9] it was 12%; in experiment [20], -0.35%; in experiment [10], 4.21%; in [11], 12.6%. For the same compound, the inhibition in [12] is 43.9%; in [13], 2.83%; in experiment [14], 16.5%; in [15], 4.09%; in experiment [16], 30.6%; in experiment [17], -1.16%. The inhibition in experiment [18] was 0.24%; in experiment [19], -3.83%.
